In the library only some 3.1% were active in any assay of this set; here they are far more common.
PP5 primary = PP5 (human) phosphatase inhibition. P53041. purified PP5c, OMFP substrate fluorescence. inhibition, % at 6.7 µM. 320,000 tested, 0.18% active;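 active = inhibition above the campaign's mean inhibition across all tested compounds plus 3 SD, cut at about 9.5% in these data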;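 also: 0% = DMSO only and 100% = 100 µM cantharidin control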
Target sequence (P53041 whole entry, looked up): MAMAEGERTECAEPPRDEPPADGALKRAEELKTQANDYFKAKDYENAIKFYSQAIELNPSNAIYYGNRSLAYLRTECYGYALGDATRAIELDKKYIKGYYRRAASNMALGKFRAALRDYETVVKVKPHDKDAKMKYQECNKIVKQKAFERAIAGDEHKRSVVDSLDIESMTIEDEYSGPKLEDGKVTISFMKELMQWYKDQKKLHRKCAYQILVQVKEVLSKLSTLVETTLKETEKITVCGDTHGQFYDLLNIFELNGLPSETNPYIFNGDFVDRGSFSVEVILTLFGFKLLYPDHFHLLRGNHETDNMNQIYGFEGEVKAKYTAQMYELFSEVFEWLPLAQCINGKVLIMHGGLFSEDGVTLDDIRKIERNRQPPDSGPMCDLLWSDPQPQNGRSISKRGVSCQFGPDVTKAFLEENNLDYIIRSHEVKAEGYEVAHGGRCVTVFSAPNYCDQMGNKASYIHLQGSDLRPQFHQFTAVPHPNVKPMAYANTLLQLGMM
SKKanGAS inh = blocks kanamycin growth of S. pyogenes SKKanGAS strain | BacTiter-Glo, 6 h | inhibition, % at 7.5 µM | 300,000 tested, 1.3% active;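 active = mean replicate score, as percent of positive control median, at least 50; inconclusive = mean below 50 but one replicate at or above 50; inactive = mean and every replicate below 50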;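 also: strain carries kanamycin resistance gene driven by streptokinase promoter and grows in 40 µg/ml kanamycin; loss of luminescence reflects streptokinase promoter inhibition or plain growth inhibition; 0% = median of DMSO wells and 100% = positive control at its reference dose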
PP1 counter = blocks human PP1-alpha phosphatase, a PP5 counter-screen | AID 2235 | inhibition, % at 6.7 µM | 320,000 tested, 0.9% active | purified PP1alpha, OMFP fluorescence | P62136;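 active = inhibition above the mean inhibition of all tested compounds plus 3 SD, computed separately for each screening campaign, cut at about 15% in these data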
CSC inhib = cancer stem cell inhibition. cancer stem cell-like cells viability, luminescence. inhibition, % at 7.5 µM. 300,000 tested, 1.1% active; in the data active = inhibition above about 75%; inconclusive = no clear call, values can overlap the other calls; tested in HMLE shEcad cells
Beta cell apopt = blocks beta cell apoptosis; INS-1E cytokine-induced death, ATP luminescence, 48 h; percent of positive-control rescue, neutral wells zero; protection from apoptosis, % (concentration not given with the values); 300,000 tested, 0.8% active; AID 435005;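 active = Every replicate reaches about 75%, or at least half do and their mean reaches it too, limit read from the data; inconclusive = At least half of replicates reach the limit but their mean does not; inactive = Under half of replicates reach the limit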;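 also: 0% = cytokine-treated negative control wells and 100% = positive control rescue; higher means more ATP so stronger rescue from cytokine killing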
An asterisk follows results filed as active; ? = inconclusive; . = no result given; + = active, no number.

SMILES	PP5 primary	SKKanGAS inh	PP1 counter	CSC inhib	Beta cell apopt
Cc1ccc(C(=O)Nc2cccc(C(=O)NC3CCCC3)c2)cc1	0	-2	1	6	.
COc1ccc2[nH]c3c(N4CCc5ccccc5C4)ncnc3c2c1	3	23	0	61	2
Cc1ccc(NC(=O)Nc2nc3ccccc3s2)cc1NC(=O)Nc1nc2ccccc2s1	3	76*	-1	28	30
C/C(=N/NC(=O)c1cc(-c2ccc(Cl)s2)[nH]n1)c1ccco1	0	2	0	7	-3
COc1ccc(CC(=O)Nc2ccncc2Cl)cc1	0	1	0	8	102*
O=C(CCc1ccncc1)NC1CCCc2c1cnn2-c1cc(F)cc(F)c1 (stereo not given)	-1	-17	-5	11	-7
Cc1nnc(NC(=O)c2ccc(S(=O)(=O)N3CCCCCC3)cc2)o1	1	-13	17*	1	-4
Cc1cc(NC(=O)c2ccccc2)ccc1NC(=O)Cc1ccccc1	0	-5	-1	-8	1
CC1=NNC(=O)/C1=C\c1cn(-c2ccccc2)nc1-c1ccc(Cl)cc1	1	66*	3	102*	107*
Cc1ccc(NC(=O)COC(=O)CCc2c(C)nc3ncnn3c2C)cc1C	.	.	.	.	-1
Cc1cc(OCc2cc(C(=O)N3CCC(Oc4cccnc4)CC3)no2)cc(C)c1Cl	5	6	1	77*	.
COc1ccccc1-c1cc(C(=O)N2CCOCC2)no1	0	20	0	-11	4
COc1ccc(S(=O)(=O)NCC2CCCN(CC(C)(C)C)C2)cc1 (stereo not given)	1	-16	-2	35	-4
CCOc1cc(C(=S)N2CCOCC2)ccc1OC(=O)c1ccc(C)cc1	3	-1	0	-3	-1
CCCn1c(NC(=O)C2CCN(S(=O)(=O)c3cccs3)CC2)nc2ccccc21	2	51*	3	36	11
Cc1cc(NC(=O)CN2CCC(n3nnc4cc(C(F)(F)F)ccc43)CC2)no1	2	-8	4	0	3
CC(=O)c1c(C)[nH]c(C(=O)COc2cc(C)ccc2C(C)C)c1C	2	8	0	17	103*
CC(C)(C)c1ccc(C(=O)Nc2nnc(C3=COCCO3)o2)cc1	3	80*	9	41	-1
C/C(=N\Nc1ccc([N+](=O)[O-])cc1)c1ccc(C#N)cc1	0	1	-2	0	3
O=C(/C=C/c1ccccc1)OCCCN=C1NS(=O)(=O)c2ccccc21	2	-12	-5	-7	.
CCCc1c(C(=O)NNc2ccc(C)cc2)cnn1-c1ccccc1	1	31	0	93*	-9
Cc1cc(C)n(-c2nc3sc4c(c3c(=O)[nH]2)CCCC4)n1	0	93*	8	.	50
Cc1cccc(-c2noc(CCCC(=O)NC3CCCC3)n2)c1	-1	-6	-4	-4	-2
FC(F)(F)c1ccc(Oc2ccc3ccccc3c2Br)nc1	2	63*	-2	.	1
Cc1ccc(NC(=O)COc2ccc(N(C)S(=O)(=O)c3ccc(F)cc3)cc2)cc1	5	.	-1	11	-5
SMILES	PP5 primary	SKKanGAS inh	PP1 counter	CSC inhib	Beta cell apopt
O=C(CSc1ccc([N+](=O)[O-])cc1)Nc1nnc(C2CC2)s1	.	.	.	-13	4
COc1ccc(OC)c(NC(=O)c2nnn(Cc3ccccc3C)c2N)c1	5	-7	13	106*	-6
COc1ccc2c(c1)c(CC(=O)NCc1cc([N+](=O)[O-])ccc1O)c(C)n2C(=O)c1ccc(Cl)cc1	6	51*	2	5	8
COc1ccc(-c2ccc([C@H]3[C@@H]4C=CCC[C@@]4(C)C(=O)N3Cc3ccccc3)c(F)c2)cc1OC	5	52*	7	30	25
Cc1noc(C)c1C(=O)NCCc1ccc(Cl)cc1	-2	0	4	3	1
COc1ccccc1CNC(=O)Cn1nc(C)c([N+](=O)[O-])c1C	-2	1	-6	-15	.
O=C(c1cc(-c2ccccc2)nc2ccccc12)N1CCN(C2CCS(=O)(=O)C2)CC1 (stereo not given)	2	.	-3	.	2
Cc1cc(C(C)(C)C)cc(C)c1C(=O)O	-1	0	-1	-9	-9
CC(C)c1nc(NCCO)c(C#N)c2c1CCCC2	2	-4	-2	-8	-9
Cc1nn2c(COc3ccc(NC(=O)C(C)C)cc3)nnc2c2ccccc12	2	102*	0	-11	-3
Cc1cccc(/C=N/NC(=O)c2ccc3c(c2)OCCO3)c1O	3	91*	-1	-20	94*
Cc1nc(-c2ccccn2)nc(SCC(=O)c2ccccc2)c1Cl	2	93*	15*	-10	22
O=c1c2ccccc2oc2ccc(C#CC3(O)CCCCC3)cc12	5	6	2	93*	-5
CC(Oc1ccc(Cl)cc1)C(=O)NNC(=S)NC(=O)c1ccco1 (stereo not given)	-1	92*	2	7	16
CCc1nc2ccccc2c(=O)n1NC(=O)c1c(O)c2ccccc2n(CC)c1=O	0	26	6	22	1
Cc1ccnc(NC(=O)C2CC(=O)N(Cc3ccccc3)C2)c1 (stereo not given)	-1	-3	-5	3	-30
O=C(O)CCC(=O)N1CN2CN(C(=O)CCC(=O)O)CC([N+](=O)[O-])(C2)C1	-2	7	-3	-4	-10
CCc1noc(C)c1C(=O)N(C)CC(=O)Nc1cccc(OC)c1	0	.	-4	2	0
CC(=O)N1c2ccc(S(=O)(=O)N3CCC(C(=O)NCc4ccccc4)CC3)cc2CC1C (stereo not given)	0	-8	-4	-10	2
CC1(C)CCC[C@]2(C)C(CS(=O)c3ccccc3)=C(C=O)CC[C@@H]12 (stereo not given in full)	4	2	4	43	-3
Cc1nn(S(=O)(=O)c2ccc(Cl)cc2)c(C)c1Sc1ccc([N+](=O)[O-])cc1	-1	-4	0	7	86*
Cc1cccc(-c2oc3ccccc3c2-c2ccc3c(c2)OCO3)c1	-3	52*	-10	4	7
CCCCCCCN1N=C(C)C(C(=O)c2ccccc2)C1=O (stereo not given)	0	?	2	10	5
NC(=O)CCCn1c(C(=O)c2cc(Cl)c(N)c(Cl)c2)c2ccc([N+](=O)[O-])cc2[n+]1[O-]	2	69*	3	15	54
C[C@@]12CCC=C[C@H]1[C@H](c1ccc(F)c(/C=C/c3ccccc3)c1)N(Cc1ccccc1)C2=O	4	27	8	94*	6
CC12CCC(c3c(CO)nn(-c4ccccc4)c31)C2(C)C (stereo not given)	1	-5	1	-9	-2
COc1ccc(CC2(CO)CCN(CC3=Cc4cc(Cl)ccc4OC3)CC2)cc1	7	0	2	-2	115*
O=C(C1CCCCC1)N1CCC(c2nc3c(nnn3Cc3c(F)cccc3Cl)c(=O)[nH]2)CC1	0	68*	0	-2	10
O=C(O)CN1C(=O)/C(=C\c2cn(-c3ccccc3)nc2-c2ccccc2)SC1=S	-1	23	1	31	2

High-throughput results as filed in PubChem BioAssay.
